The campaign covered roughly 120,000 compounds. About 5,300 (4.4%) were called active. Inconclusive results (about 22%) are left out. Shown is part of a subset that was picked to be rich in actives. Values without a mark were called inactive. The call rests on the fitted dose curve; in most records, active means well fitted inhibition curve with a large enough effect; inconclusive means small, poorly fitted or top-dose-only effect; inactive means no such curve, though single readings can be large or run the other way.
Test: qHTS Primary assay for Inhibitors of Plasmodium falciparum Dd2 growth in vitro; further: nearly all actives have a fitted effect of over 65% in size;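 on activity, negative = inhibition: plate controls were DMSO vehicle for no effect and reference drug for full effect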
Conditions: P. falciparum Dd2 growth, SYBR Green, 72 h; series mostly up to 28.9 µM; activity, negative = inhibition: at the top concentration
Procedure, shortened: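 Readout: SYBR Green fluorescence, 485 nm excitation, 535 nm emission, after ~16 h lysis at 37C. Before that, Dd2-infected red cells (2.5% hematocrit) grew 72 h with compound, 29 uM top final concentration.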
Potency means the concentration at half of the fitted maximal effect.

| Structure (SMILES) | activity, negative = inhibition | Potency | outcome |
| --- | --- | --- | --- |
| O=C(C1CCOCC1)N1CCC2(CC1)CC(N1CCCC1)CCO2 (stereo not drawn) | 45.9% | – | – |
| CCCCN1C(=O)c2[nH]nc(-c3ccccc3O)c2C1c1cccc(OCc2ccccc2)c1 (stereo not drawn) | – | 3.16 µM (active) | – |
| Cc1ccccc1NC1CCn2c(nc(C)c2C(=O)Nc2ccc(F)cc2)C1 (stereo not drawn) | -18.3% [at 44.1 µM] | – | – |
| Cc1ccc(C(=O)Nc2ccc3ncnc(N4CCCCC4)c3c2)s1 | -18.8% | – | – |
| CC(=O)c1c(C)n(S(=O)(=O)c2ccc(Cl)cc2)c2ccc(NS(=O)(=O)c3ccc(Cl)cc3)cc12 | – | 11.2 µM (active) | – |
| Cc1ccc([C@@H]2CN(Cc3ncc[nH]3)[C@@H]3C4CCN(CC4)[C@@H]32)cc1 | – | – | inactive |
| CC(C)CCN1CCC2(C1)C(=NC1CCCCC1)NC(=O)N2c1cc(F)cc(F)c1 (stereo not drawn) | – | 8.91 µM (active) | – |
| Cc1ccc(C2=NC3(CCN(C(=O)c4ccc(C#N)cc4)CC3)ON2)cc1 | – | 4.47 µM (active) | – |
| CCC(=O)N1N=C(c2ccc(OC)cc2)CC1c1cn(-c2ccccc2)nc1-c1cccs1 (stereo not drawn) | – | 11.2 µM (active) | – |
| Cc1ccccc1CSc1nc(-c2ccccc2)nc2c1Cc1c(CO)cnc(C)c1O2 | – | 3.98 µM (active) | – |
| O=C1OC[C@@H]2CCN(Cc3ccncc3)Cc3ccc(F)cc3N12 | -5.94% [at 44.1 µM] | – | – |
| Cc1ccc2ncc(C(=O)Nc3ccc(OC(F)(F)F)cc3)c(=O)n2c1 | – | – | inactive |
| CCC(C)N1Cc2cc(NC(=O)c3ccc([N+](=O)[O-])cc3)ccc2OCC1=O (stereo not drawn) | – | – | inactive |
| CNC(=O)[C@@H]1CN(Cc2cccc(OC)c2)C[C@H]1CO | -8.46% | – | – |
| COc1ccc(C2=NOC3(CCCN([S+](=O)([O-])c4ccccc4)C3)C2)cc1 (stereo not drawn) | 0.512% | – | – |
| CCOc1ccccc1C(=O)N[C@@H]1CN(c2ncccn2)C[C@H]1CO | -15.4% | – | – |
| C[S+](=O)([O-])N1Cc2ccccc2CC2(CCN(Cc3cccnc3)CC2)C1 | -18.3% | – | – |
| N#Cc1ccc(S(=O)(=O)N2CC(n3cc(C(=O)NCc4ccccc4)nn3)C2)cc1 | -2.08% | – | – |
| O=C(NCc1ccccc1)N1CCN2C(=O)NC[C@H]2C1 | – | – | inactive; activator; fitted 1.122 uM [at 44.1 µM] |
| O=C1NCCOCCCN(C(=O)NCCc2ccccc2)[C@H]2CCC[C@@H]12 | 17.8% | – | – |
| CC(=O)N1CCC(NC[C@@H]2C=C(C)[C@H](Cc3nc4ccccc4n3C)C[C@H]2C(C)C)CC1 | – | 4.47 µM (active) | – |
| O=C(N1CCCC(Cc2nc(C3CCOCC3)no2)C1)C1(c2ccccc2)CC1 (stereo not drawn) | 9.71% | – | – |
| O=C(c1ccccn1)N1CCC2(CC1)C(=O)Nc1ccccc12 | – | – | inactive |
| Cc1ccc(CN2CCC(C3CCN(C)CC3)C2)o1 (stereo not drawn) | – | – | inactive |
| COc1cccc(C(=O)N2CCC(Oc3ccc(C(=O)N4CCOCC4)cn3)CC2)c1 | 35% | – | – |

| Structure (SMILES) | activity, negative = inhibition | Potency | outcome |
| --- | --- | --- | --- |
| O=Cc1cccc(-c2cc(F)cc(F)c2)c1 | 20.8% [at 44.1 µM] | – | – |
| Cc1oc2ccn(Cc3ccccc3F)c(=O)c2c1C(=O)NCc1cccnc1 | -14.6% | – | – |
| O=C(c1cnc[nH]1)N1C[C@@H](COCC2CC2)[C@H](c2ccccn2)C1 | – | – | inactive |
| Cc1nc(N)nc(C)c1CC(=O)N1CCC2(CC1)OCCCC2O (stereo not drawn) | -11.9% | – | – |
| CCCNC(=O)CCC1CCN(C(=O)c2ccc(C)cc2)CC1 | -8.5% | – | – |
| COc1cc2nc(NCC(C)c3ccccc3)n3nc(-c4ccccc4)nc3c2cc1OC (stereo not drawn) | – | 3.55 µM (active) | – |
| Cc1cc2nc(NC(=O)c3ccc(S(=O)(=O)N4CCOCC4)cc3)sc2cc1C | 0.325% | – | – |
| Cc1ccc(CNC(=O)CCc2c(C)nc3c(c(C)nn3-c3ccccc3)c2C)cc1 | -16.4% | – | – |
| Cc1cnc(CCNC(=O)Nc2ccccc2F)n1C1CCC1 | – | 4.47 µM (active) | – |
| CCc1ccc(Nc2nn3c(=O)c4cc5c(cc4nc3s2)OCO5)cc1 | – | – | inactive |
| COc1ccc(-c2nc(Cn3c(=O)cc(C)c4c(C)nn(-c5ccccc5)c43)c(C)o2)cc1OC | 14.2% | – | – |
| O=C(CCc1cc(Cl)no1)N1CCCC(c2nc(C3CCOCC3)no2)C1 (stereo not drawn) | – | – | inactive |
| CCOC(=O)C1(Cc2ccc(F)cc2F)CCCN(Cc2cccc(OC)c2O)C1 (stereo not drawn) | – | 3.16 µM (active) | – |
| CC(=O)Nc1cccc(NC(=O)C2CC(=O)N(c3n[nH]c4ccccc34)C2)c1 (stereo not drawn) | -10.6% | – | – |
| O=C(Cn1ccn2nc(-c3ccccc3)c(CO)c2c1=O)Nc1ccc2c(c1)CCC2 | -5.37% | – | – |
| COC1CCN(C(=O)c2c(-c3cnn(C)c3NCc3cccnc3)noc2C)CC1 | -23.5% [at 44.1 µM] | – | – |
| CCc1ccc(NC(=O)c2sc3nc4c(cc3c2N)CN(CC)CC4)cc1 | – | 11.2 µM (active) | – |
| CNC(=O)[C@@H]1CN(C(=O)Cc2cccnc2)C[C@H]1COC | – | – | inactive |
| CCCNC(=O)N1CC(Oc2ccc(-c3nc(C)no3)cc2)C1 | 40.8% [at 5.79 µM] | – | – |
| O=C(CSc1oc(-c2ccc(F)cc2)nc1S(=O)(=O)c1ccc(Br)cc1)NC1CCCCC1 | 13.2% | – | – |
| O=C(N[C@H]1CCOC[C@H]1C1CCOCC1)c1cccc2nccnc12 | -4.65% | – | – |
| COc1cccc(-n2c(=O)c3c(C)c(C(=O)N(C)C)sc3n(CC(=O)NCCc3ccc(OC)c(OC)c3)c2=O)c1 | -23.1% | – | – |
| O=C1NCc2ccc(-c3cc4c(ccn4Cc4cccnc4)c(C4=CCOCC4)n3)cc21 | -8.48% [at 44.1 µM] | – | – |
| CCC(C(=O)NCCn1ccn2nc(-c3ccc(F)cc3)cc2c1=O)c1ccccc1 (stereo not drawn) | -4.99% | – | – |
| CC(=O)N1CCC(C(=O)NCC(=O)N2CCCCCCNC(=O)CC2c2ccccc2)CC1 (stereo not drawn) | 28.6% | – | – |

| Structure (SMILES) | activity, negative = inhibition | Potency | outcome |
| --- | --- | --- | --- |
| O=C(C[C@@H]1CCNC[C@@H]1Cc1cc(COc2ccccc2)on1)NCc1ccco1 | – | – | inactive [at 44.1 µM] |
| Cc1cccc(C(=O)N2CC(c3nnc(C(C)C)o3)C3(CCOCC3)C2)c1 (stereo not drawn) | – | – | inactive |
| Cc1noc([C@@H]2CN(S(=O)(=O)c3ccc4c(c3)CCC4)C[C@H]2C(N)=O)n1 | 4.51% | – | – |
| O=C1CCNCCCOCCN1 | 15.7% | – | – |
| Cc1occc1C(=O)NC1CCc2nn(CC3CC3)c(=O)n2CC1 (stereo not drawn) | – | – | inactive |
| O=C(Cn1ccn2nc(-c3ccc(F)cc3)c(CO)c2c1=O)NCCC1=CCCCC1 | 5.48% | – | – |
| O=C(NC1CCCCCC1)c1ccc2c(c1)CC(=O)N2Cc1cccc(F)c1 | -19.4% | – | – |
| CSc1ccc(C2c3c(oc4ccccc4c3=O)C(=O)N2CCCN2CCOCC2)cc1 (stereo not drawn) | – | – | inactive |
| Cc1cccc(C)c1-c1nc(C(=O)NCc2ccc(F)cc2)n2ccccc12 | -2.3% | – | – |
| Cc1nc([C@@H]2CN(C(=O)CCCc3nc4ccccc4s3)C[C@H]2C(N)=O)n[nH]1 | – | – | inactive |
| Cc1cc(OC2CN([S+](=O)([O-])c3cccs3)C2)ccc1F | 2.46% [at 44.1 µM] | – | – |
| Cc1ccc(-c2nc(S(=O)(=O)c3ccc(C)cc3)c(N3CCCCCC3)o2)cc1 | -8.72% | – | – |
| COCCOC1CN(C2CCN(C(=O)c3ccc(OC)nc3)CC2)C12CCCCC2 (stereo not drawn) | – | – | inactive |
| COc1ccc(OCC2CCN(CC3(O)CCCNC3)CC2)cc1 (stereo not drawn) | – | 12.6 µM (active) | – |
| Cc1cccc(NC(=O)CSc2nc(-c3ccco3)cc(C(F)(F)F)n2)c1C | 12.1% | – | – |
| Cc1ccc(CN2CCC3OCCN(Cc4ccccc4)C(=O)C3C2)o1 (stereo not drawn) | – | – | inactive [at 44.1 µM] |
| CCc1cc(NCCS(=O)(=O)CC)n2nccc2n1 | 13.8% | – | – |
| COc1ccc(N2CCC(NC(=O)c3ccc4[nH]ccc4c3)C2=O)cc1 (stereo not drawn) | -7.21% | – | – |
| COc1ccccc1C(=O)NCc1ccnc2[nH]ccc12 | -1.5% [at 44.1 µM] | – | – |
| CC(C)c1ccc(NC(=O)c2ccc3c(O)c(S(=O)(=O)c4ccccc4)c(=O)[nH]c3c2)cc1 | – | 11.2 µM (active) | – |
| O=C(Cn1cccc1-c1nc(-c2ccc(F)cc2)no1)Nc1cc(F)cc(F)c1 | – | – | inactive |
| CN(C)c1ccc(C(=O)N[C@H]2C[C@H]3C(=O)NC[C@@H](CCC(=O)N4CCCCC4)N3C2)cc1 | -15.2% | – | – |
| Cc1ccc(S(=O)(=O)Nc2nc3c(s2)C[C@@H]2[C@](C)(CO)[C@H](O)CC[C@@]2(C)[C@@H]3CC(=O)O)cc1 | -8.19% | – | – |
| CC(C)Cc1ccc(CN2CCC3(CC2)Cc2ccccc2CNC3=O)cc1 | – | 11.2 µM (active) | – |
| CCc1noc(C)c1C(=O)N1CC[C@@H](NC(=O)c2ccccn2)[C@H](O)C1 | – | – | inactive |

| Structure (SMILES) | activity, negative = inhibition | Potency | outcome |
| --- | --- | --- | --- |
| CN1CCCN(S(=O)(=O)c2ccccc2)CCC(=O)NCC1 | 25.3% | – | – |
| CCOc1ccc(OCC)c(Nc2nc3ccccc3n3nnnc23)c1 | 12.6% | – | – |
| O=C1NCCCCCN(C(=O)NCCc2ccccc2)[C@H]2CCC[C@@H]12 | 1.93% | – | – |
| CN(C)C(=O)c1nc(-c2ccc(Cl)cc2Cl)c2cnccn12 | – | 10 µM (active) | – |
| CN(C)C[C@@H]1CN(C)C[C@H]1NS(=O)(=O)c1cccc(C(F)(F)F)c1 | – | 3.55 µM (active) | – |
| CCOc1ccc(C(=O)c2cn(Cc3ccccc3OC)c3ccc(F)cc3c2=O)cc1 | – | 10 µM (active) | – |
| COc1ccc(CNC(=O)Cn2cccc2-c2nc(-c3ccc(F)cc3)no2)cc1 | 47.4% | – | – |
| Cn1cc(-c2cc(-c3cccnc3)c3cncn3c2)cn1 | -7.39% [at 44.1 µM] | – | – |
| CC1=C[C@@H](CNC(C)C)[C@H](C(C)C)C[C@H]1Cc1nnc(-c2ccc(N(C)C)cc2)o1 | – | 3.55 µM (active) | – |
| Cc1noc2c(-c3cccc(CO)c3)cc(-c3ccccc3)nc12 | 14.6% [at 44.1 µM] | – | – |
| Cc1cccc(C)c1NC(=O)N1CCC(OC2CCN(S(C)(=O)=O)CC2)CC1 | -4.93% | – | – |
| COc1cccc(-c2nc(CS(=O)(=O)CC(=O)N3CCN(c4cc(C)ccc4C)CC3)c(C)o2)c1 | 3.78% | – | – |
| Cc1ccccc1C(=O)N[C@@H]1CN(c2ncccn2)C[C@H]1CO | 15.2% | – | – |
| CCOc1ccc(NC(=O)C2CCN(S(=O)(=O)c3cc(-c4noc(C)n4)ccc3C)CC2)cc1 | – | 3.98 µM (active) | – |
| Cn1nnnc1SCCCNCc1cccc(OCc2ccc(Cl)cc2)c1 | – | 12.6 µM (active) | – |
| CN1C(=O)c2cccn2CC1C(=O)N1CCc2ccccc21 (stereo not drawn) | -23.7% | – | – |
| O=C(C1CCCO1)N1CCC2(CC1)NCCc1c2[nH]c2ccccc12 (stereo not drawn) | -8.14% | – | – |
| COC(=O)CCNC(=O)C1c2ccccc2C(=O)N(CC(C)C)C12CCCC2 (stereo not drawn) | – | – | inactive |
| CC(C)CNC(=O)N1C[C@@H](Oc2cccnc2)C[C@H]1C(=O)N1CCOCC1 | 4.23% | – | – |
| CN1C(=O)c2[nH]nc(-c3ccc(F)cc3)c2C1c1ccccn1 (stereo not drawn) | 18.1% | – | – |
| COCCN1C(=O)c2cccn2CC1CNS(=O)(=O)c1c(C)noc1C (stereo not drawn) | -0.664% | – | – |
| CC(C)c1nccn1CCCNc1nc(-c2ccncc2)nc2c1cnn2C | – | 12.6 µM (active) | – |
| Cn1nc2n(c1=O)CCN(C(=O)C1CC=CCC1)CC2 (stereo not drawn) | 12.7% | – | – |

— PubChem BioAssay AID1347417 (National Center for Advancing Translational Sciences (NCATS), 2020)
